Experimental data taken from the supplement of paper PMC11482750.
± gives the standard deviation of the averaged measurements.

These targets were tested with CCCCN=C=S [butyl isothiocyanate] (assay: control-subtracted net OSN firing rate; higher = stronger neuronal activation). Conditions: odorant dilution (vol/vol): 1/100.
Experimental: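 Single sensillum recordings from olfactory sensory neurons. The neurons sit in the maxillary palp or antennal sensilla of D. melanogaster (wild type, mutants, or at1 empty-neuron lines expressing Or42a homologs or the A181D S307P mutant) and of four Scaptomyza species. Each odorant was given as a 1 s pulse from 20 µl loaded on filter paper at 1:100 vol/vol, diluted in mineral oil (γ-hexalactone in DMSO). Spikes were counted in a 0.5 s window starting 0.2 s after onset, background was subtracted, the count was doubled, and the mean solvent-control response was subtracted.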

Target | control-subtracted net OSN firing rate
Canton-S (D. melanogaster) pb1a | 8 ± 8.9 spikes/s
S. flava pb3b-like | 1.67 ± 15 spikes/s
S. montana pb3b-like | 0.333 ± 6.1 spikes/s
Or67dGal4, UAS-Sfla A181D S307P/+ at1 | 29 ± 10 spikes/s
S. flava pb1b-like | -17.7 ± 20 spikes/s
Or67dGal4, UAS-Sfla Or42a4 at1 | 96.7 ± 25 spikes/s
Or67dGal4; UAS-SflaOr42a4 at1 | 120 ± 36 spikes/s
S. montana pb1b-like | -15 ± 6.8 spikes/s
S. montana pb2b-like | -0.333 ± 6 spikes/s
Or67dGal4, UAS-Sfla Or42a3/+ at1 | 27.7 ± 5 spikes/s
Canton-S (D. melanogaster) pb2b | -1.71 ± 8.6 spikes/s
S. flava pb2b-like | -1.33 ± 10 spikes/s
S. pallida pb3b-like | -1.67 ± 20 spikes/s
S. pallida pb1b-like | -4.33 ± 11 spikes/s
S. pallida pb2b-like | 2.67 ± 9.3 spikes/s
S. hsui pb2a-like | -1 ± 6 spikes/s
Canton-S (D. melanogaster) pb3b | 2 ± 11 spikes/s
S. flava pb2a-like | -3 ± 8.9 spikes/s
Or67dGal4; UAS-SflaOr42a3 at1 | 74.8 ± 23 spikes/s
Or67dGal4, UAS-Spal Or42a at1 | 18.2 ± 16 spikes/s

Target | control-subtracted net OSN firing rate
S. hsui pb2b-like | 3.67 ± 6.9 spikes/s
Or67dGal4; UAS-A181D S301P at1 | 68.6 ± 33 spikes/s
S. hsui pb3a-like | 0 ± 6.8 spikes/s
Canton-S (D. melanogaster) pb1b | -2.22 ± 8 spikes/s
S. montana pb2a-like | 2 ± 4.6 spikes/s
Canton-S (D. melanogaster) pb3a | 2.5 ± 6.6 spikes/s
S. montana pb3a-like | 0.667 ± 10 spikes/s
S. pallida pb1a-like | 11.7 ± 10 spikes/s
Or67dGal4, UAS-Dmel Or42a at1 | 10.3 ± 7.7 spikes/s
Or67dGal4, UAS-Sfla Or42a2 at1 | 2.86 ± 5 spikes/s
S. pallida pb2a-like | 5 ± 7.6 spikes/s
S. hsui pb1a-like | 7.67 ± 5.8 spikes/s
S. flava pb3a-like | 5.67 ± 8.2 spikes/s
Canton-S (D. melanogaster) pb2a | 3.43 ± 2.8 spikes/s
Or67dGal4, UAS-Sfla Or42a3 at1 | 46 ± 28 spikes/s
S. hsui pb3b-like | 1 ± 2.8 spikes/s
Or67dGal4, UAS-Sfla Or42a4/+ at1 | 22.6 ± 4.1 spikes/s
S. flava pb1a-like | 90.7 ± 22 spikes/s
S. hsui pb1b-like | -1 ± 5.2 spikes/s
S. montana pb1a-like | 92.3 ± 11 spikes/s
